# Experimental data from PubChem BioAssay (NCI).
# This is part of a sample that, as a whole, favours compounds with a hit. Of some 83,000 tested, about 20% had one in any assay.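 48-hour exposure, single concentration, 96-well plates; percent growth endpoint where 0 means no net growth. Active: below 10.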 Unmarked numbers belong to inactive results. The source made the active and inactive calls.
# Tested on: HL-60(TB) leukemia
# Experiment: NCI-60 one-dose screen, 48 h (100 = growth as untreated, 0 = no growth, -100 = all killed)
# Details: 10 µM unless noted
row,Structure (SMILES),growth
1,BrC1CC(Br)c2c1c1c(c3c2C(Br)CC3Br)C(Br)CC1Br (centres undefined),55.7%
2,CC(C)=NNc1ncnc2c1ncn2C1OC(CO)C(O)C1O (centres undefined),6.58% (active)
3,O=C(Nc1ccccc1CNc1nc(Nc2ccc(OCCN3CCCC3)cc2)ncc1Cl)NC1CCCCC1,99.9%
4,CC(C)C[C@H](NC(=O)CCn1ccc2ccccc2c1=O)B(O)O,28.1%
